Measured values from ChEMBL document CHEMBL1201862, “PubChem BioAssay data set” (2004).
The campaign covered roughly 400,000 compounds. About 2,100 (0.53%) were called active. About 14% were inconclusive and are not listed. The rule behind the calls is not given here. The full list was thinned out, with actives kept by preference.

What follows are compounds tested against Ataxin-2 (Homo sapiens) (UniProt Q99700) (assay: qHTS for Inhibitors of ATXN expression.).
Format: functional

Chain of Ataxin-2 (Homo sapiens) (Q99700 whole entry): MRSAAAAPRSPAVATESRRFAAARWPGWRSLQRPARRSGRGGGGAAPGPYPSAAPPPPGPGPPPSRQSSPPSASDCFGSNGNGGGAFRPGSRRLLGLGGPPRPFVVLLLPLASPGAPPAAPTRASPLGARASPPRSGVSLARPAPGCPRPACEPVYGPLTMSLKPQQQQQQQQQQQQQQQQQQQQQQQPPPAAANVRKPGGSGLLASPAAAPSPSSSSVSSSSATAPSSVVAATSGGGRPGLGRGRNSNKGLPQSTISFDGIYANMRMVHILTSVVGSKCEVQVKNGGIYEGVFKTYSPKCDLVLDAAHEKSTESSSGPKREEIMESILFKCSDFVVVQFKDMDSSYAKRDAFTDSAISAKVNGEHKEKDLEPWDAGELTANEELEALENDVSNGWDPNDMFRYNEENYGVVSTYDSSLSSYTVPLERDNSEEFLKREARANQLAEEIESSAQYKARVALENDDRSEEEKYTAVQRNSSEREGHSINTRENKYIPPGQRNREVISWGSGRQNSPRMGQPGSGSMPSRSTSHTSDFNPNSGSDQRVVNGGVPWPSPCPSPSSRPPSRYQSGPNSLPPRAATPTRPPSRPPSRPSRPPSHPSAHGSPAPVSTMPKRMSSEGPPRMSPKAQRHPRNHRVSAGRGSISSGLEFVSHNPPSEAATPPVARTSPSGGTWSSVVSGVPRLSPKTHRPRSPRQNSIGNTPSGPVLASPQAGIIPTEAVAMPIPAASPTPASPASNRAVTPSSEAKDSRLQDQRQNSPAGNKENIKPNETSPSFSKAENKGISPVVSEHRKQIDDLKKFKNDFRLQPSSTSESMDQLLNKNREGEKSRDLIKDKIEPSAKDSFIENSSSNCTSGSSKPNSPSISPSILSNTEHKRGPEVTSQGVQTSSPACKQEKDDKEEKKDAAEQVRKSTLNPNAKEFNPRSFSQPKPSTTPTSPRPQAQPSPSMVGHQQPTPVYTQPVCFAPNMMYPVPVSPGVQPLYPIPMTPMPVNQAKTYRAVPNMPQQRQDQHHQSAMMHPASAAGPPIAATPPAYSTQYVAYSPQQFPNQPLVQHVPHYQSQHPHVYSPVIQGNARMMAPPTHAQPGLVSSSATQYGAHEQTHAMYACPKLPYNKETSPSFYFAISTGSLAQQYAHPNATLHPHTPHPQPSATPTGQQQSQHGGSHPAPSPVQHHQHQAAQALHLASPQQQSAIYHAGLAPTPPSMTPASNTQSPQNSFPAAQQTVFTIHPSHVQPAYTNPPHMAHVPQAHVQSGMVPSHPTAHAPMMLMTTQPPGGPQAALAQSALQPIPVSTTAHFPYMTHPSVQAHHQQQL

Row | Structure (SMILES) | Potency
1 | COc1ccc2oc(=O)c(-c3cn4ccc(C)cc4n3)cc2c1 | inactive
2 | Cc1ccc(C2=CC(c3ccccc3)n3ncnc3N2)cc1 (stereo unspecified) | inactive
3 | O=C1CSC(=S)N1N=Cc1cccc(OCc2ccccc2)c1 | inactive
4 | CN(C)c1ccc(/C=C2\Oc3ccc(C#Cc4cccc(N)c4)cc3C2=O)cc1 | inactive
5 | CCc1nc2ccc(C(=O)Nc3cc(-c4ccccc4)ccc3OC)cn2c1N(CC)CCN(C)C | 39.8 µM (active)
6 | COc1ccc(NC(=O)c2sc3nc(N4CCOCC4)c4c(c3c2N)CCCC4)cc1 | inactive
7 | COc1ccc(-c2csc(NC(=O)c3c(C)noc3C)n2)cc1OC | inactive
8 | CCC(C)n1c(=N)c(C(=O)NC2CCCCC2)cc2c(=O)n3cc(C)ccc3nc21 (stereo unspecified) | inactive
9 | CCCC(=O)Nc1nc2c(s1)COc1ccccc1-2 | inactive
10 | O=[N+]([O-])c1ccc(Nc2ccccc2)c2nonc12 | 25.1 µM (active)
11 | O=C(CCl)c1ccc(Cc2ncc(C(F)(F)F)cc2Cl)s1 | 39.8 µM (active)
12 | CCN(CC)CCNC(=O)C(Cl)=C1C(Cl)=C(Cl)C(Cl)=C1Cl | 44.7 µM (active)
13 | C/C(=N\NC(=S)NCCc1ccccc1)c1ccc(Cl)cc1Cl | inactive
14 | CC(C)c1ccc(NC(=O)c2cc(S(=O)(=O)NCc3ccccc3Cl)ccc2F)cc1 | 28.2 µM (active)
15 | O=C(NCc1ccco1)c1cc2ccc(O)cc2oc1=O | inactive
16 | CCOC(=O)C1(CC2CCCCO2)CCN(S(=O)(=O)c2ccc(OC)cc2)CC1 (stereo unspecified) | inactive
17 | COc1cccc(C(=O)NCCn2ccc3ccccc32)c1 | inactive
18 | COC(=O)C1=C(C)N(Cc2ccccc2)C(NCc2ccccc2)=N[C@H]1c1cccc(F)c1 | 31.6 µM (active)
19 | Cc1nn(-c2ccccc2)c(Cl)c1C(=O)N1CCN(c2ncnc3c2cnn3-c2ccccc2)CC1 | 31.6 µM (active)
20 | COc1ccccc1N(CC(=O)NC1CCCC1)C(=O)CCC(=O)Nc1ccccn1 | inactive
21 | CC1CCCCN1C(=O)COC(=O)c1cc(-c2cccs2)nn1-c1ccccc1 (stereo unspecified) | inactive

Row | Structure (SMILES) | Potency
22 | O=[N+]([O-])c1ccc(-c2cn3nc(-c4ccccc4)c(-c4ccccc4)nc3n2)cc1 | inactive
23 | C/C(=N/OC(=O)C1CC1)c1cc(-c2ccc(Cl)cc2)no1 | inactive
24 | COc1cc2nc(N(CCCN(C)C)C(=O)c3ccc(C(=O)c4ccccc4)cc3)sc2cc1OC | 44.7 µM (active)
25 | CC(C)(C)NC(=O)C(c1ccncc1)N(C(=O)C1CSC(=O)C1)c1ccccc1 (stereo unspecified) | inactive
26 | N#CCc1nc(C(c2ccccc2)c2ccccc2)no1 | inactive
27 | CCCCn1c(NC(=O)c2ccco2)c(S(=O)(=O)c2ccc(C)cc2)c2nc3ccccc3nc21 | inactive
28 | ClC1(Cl)CC1CSc1nc2ccccc2[nH]1 (stereo unspecified) | inactive
29 | CC1=C(C(=O)Nc2nc3ccccc3s2)C(c2ccco2)C(C#N)=C(SCC(=O)NC2CCCCC2)N1 (stereo unspecified) | inactive
30 | CSc1ccc(NC(=O)NCCCN2CCC(Cc3ccccc3)CC2)cc1 | 39.8 µM (active)
31 | Clc1ccc(C2=NN(c3ccccc3)C(c3ccco3)C2)cc1 (stereo unspecified) | inactive
32 | COc1ccc(-c2[nH]ncc2CNC(C)c2cn(C)nc2C)c(F)c1 (stereo unspecified) | inactive
33 | Cc1ccc2cc(C#N)c(NCc3ccccc3)nc2c1 | inactive
34 | CCS(=O)(=O)c1ncc(Cl)c(C(=O)Nc2ccccc2OC)n1 | 35.5 µM (active)
35 | O=C(CCN1CCOCC1)N/N=C/c1cc(Br)cc(Br)c1O | inactive
36 | Cc1cccn2c(=O)c3cc(C(=O)NCC4CCCO4)c(=N)n(C4CCCC4)c3nc12 (stereo unspecified) | inactive
37 | COc1cc(CNC2CCCC2)cc(Cl)c1OCc1ccccc1F | 28.2 µM (active)
38 | CCCCN1C(=O)c2cccc3cc(O)cc(c23)C1=O | inactive
39 | COc1ccc(-c2c(C)c3ccc(O)c(CN4CCC(C)CC4)c3oc2=O)cc1OC | inactive
40 | CCOc1ccc(/C=C/c2nc(C#N)c(NCCCOC)o2)cc1 | inactive
41 | O=C(C1CCCO1)N(c1ccc(F)cc1)C1C=CS(=O)(=O)C1 (stereo unspecified) | inactive
42 | O=C(Oc1ccc(OC(=O)C2CCC2)cc1)C1CCC1 | inactive

Row | Structure (SMILES) | Potency
43 | O=C(N/N=C/c1ccsc1)C1CC1 | inactive
44 | CCCc1nc2ccc(C)cn2c1Cc1ccccc1OC | 39.8 µM (active)
45 | CCOC(=O)c1sc2c(c1C)C(c1cccs1)C1=C(O)CCCC1=N2 (stereo unspecified) | inactive
46 | CC(=O)c1cccc(S(=O)(=O)N2CCC(C(=O)Nc3cccc(C(=O)NC4CC4)c3)CC2)c1 | inactive
47 | CCOc1ccc(-n2cc(C(=O)c3cc(Cl)ccc3O)cc(C#N)c2=O)cc1 | inactive
48 | Cc1cccc(OCC(O)Cn2c(=N)n(CCN3CCCCC3)c3ccccc32)c1 (stereo unspecified) | 39.8 µM (active)
49 | COc1cc(C(=O)N/N=C/c2sc(N3CCOCC3)nc2-c2ccccc2)cc(OC)c1OC | inactive
50 | Cc1cc(C)c(C#N)c(SCc2ccc(F)cc2)n1 | inactive
51 | O=C(NCc1ccccc1)c1c(Cl)nc(Cl)c(Cl)c1Cl | 39.8 µM (active)
52 | O=c1c2ccccc2nc(/C=C/c2cc(Br)ccc2O)n1CCCO | inactive
53 | COc1ccccc1C(=O)Nc1c(C(=O)N(C)Cc2ccccc2)sc2nc(C)c(Cl)c(C)c12 | 11.2 µM (active)
54 | COc1ccc(N2CCN(C(=O)c3ccc(Cn4c(=S)[nH]c5ccc(N6CCOCC6)cc5c4=O)cc3)CC2)cc1 | inactive
55 | O=C(NNc1c2ccccc2nc2ccccc12)c1ccccc1O | 35.5 µM (active)
56 | COc1ccc(Nc2cc(C)c3cc(NC(=O)Cc4c(F)cccc4Cl)ccc3n2)cc1 | inactive
57 | Cc1cc(-n2cnc(-c3cn(C)nc3C)n2)no1 | inactive
58 | CCCCN1CC(c2nc3ccccc3n2CCCCOc2ccc(C)c(C)c2)CC1=O (stereo unspecified) | 39.8 µM (active)
59 | COCCN(CCOC)C(=O)c1cc2c(=O)n3ccccc3nc2s1 | inactive
60 | COc1ccc(CNCC(=O)Nc2sccc2C#N)cc1 | inactive
61 | Oc1ccc(NCc2ccc(OCc3ccccc3Cl)cc2)cc1 | 22.4 µM (active)
